TRPM1 prom inh: inhibitors of MITF-dependent TRPM1 promoter reporter, primary screen, cell-based, SK-MEL-5, single point, luciferase | SK-MEL-5 TRPM1 promoter luciferase, 24 h | inhibition, % at 12.5 µM | 330,000 tested, 0.83% active | AID 488899, 2010;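 active = mean inhibition across replicates of 60% or more, whatever share of single replicates reaches that level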
Shn3 3UTR inh: reduction of Shn3 3'UTR firefly luciferase signal, primary screen, Schnurri-3 inhibitor project, cell-based, Clone20 osteoblasts, set 2 | 360,000 tested, 0.52% active | AID 588674, 2011 | inhibition, % at 12.5 µM | Clone20 osteoblast Shn3 3'UTR firefly luciferase, 24 h;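 active = mean inhibition of at least 75% with every replicate also reaching 75%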;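 also: 0% = median of neutral control wells and 100% = pilot-screen positive control compound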
HIF-2a inh: HIF-2a reporter inhibitors, primary screen, luminescence, 786-0 RCC cells; 786-0 RCC cells HIF-2a reporter, luciferase luminescence, overnight; inhibition, % at 18.8 µM; 360,000 tested, 0.72% active;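 active = inhibition of the luminescence signal of 40% or more relative to plate controls, in a single-dose primary screen at 18.75 µM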
KKLEB cytotox: cytotoxicity in KKLEB CF airway cells, primary screen, cytotoxicity control for CF NF-kB inhibitor project, cell-based, uHTS, fluorescence assay plates | KKLEB CF airway cells viability, ATPlite luminescence, overnight; hits give low values; cells stimulated with P. aeruginosa culture filtrate | activity change (cytotoxicity), % at 5 µM | 360,000 tested, 0.36% active | AID 602141, 2011;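 active = corrected activity change at or below -50% at 5 µM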
Peg3 prom inh: Peg3 promoter-driven luciferase inhibitors, primary screen, cell-based, HeLa, luciferase luminescence | HeLa PEG-Prom luciferase reporter, overnight | 360,000 tested, 1.7% active | inhibition, % at 20 µM | AID 588405, 2011;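 active = inhibition of at least 50% at 20 µM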
CF NFkB block: inhibitors of PAF-induced NF-kB signaling, primary screen, cell-based, GFP fluorescence, uHTS; KKLEB NF-kB-GFP reporter, GFP fluorescence overnight; inhibition, % at 5 µM; 360,000 tested, 0.86% active;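 active = at least 50% inhibition at 5 µM, scaled per plate between neutral and stimulator controls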;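 also: PAF is a Pseudomonas aeruginosa culture filtrate used as stimulus; plate controls were PAF-stimulated DMSO wells for no effect and unstimulated DMSO wells for full effect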
An asterisk follows results filed as active. Only some compounds are listed: those with a hit (about 2.8% of all), similar ones and a draw of the others.

For Cc1cc(C(=O)CCl)c(C)n1-c1c(C)n(C)n(-c2ccccc2)c1=O the results were TRPM1 prom inh 48, Shn3 3UTR inh 1, HIF-2a inh 18, KKLEB cytotox 6, Peg3 prom inh 60* and CF NFkB block 39.
For c1ccc2c(C[C@@H]3CNCCN3CC3CCCCC3)cccc2c1 the results were TRPM1 prom inh -7, Shn3 3UTR inh 27, HIF-2a inh 8, KKLEB cytotox -3, Peg3 prom inh 94* and CF NFkB block 11.
CCOC(=O)C1=C[C@@H](C(C)(C)C)N(S(=O)(=O)c2ccc(C)cc2)[C@H]1c1ccc(Cl)c(Cl)c1 was read as Shn3 3UTR inh -3, HIF-2a inh 11, KKLEB cytotox 2, Peg3 prom inh 9 and CF NFkB block 10.
Screening C=CCC[C@H](Cc1ccc(F)cc1)C(=O)OC[C@@H](Cc1c[nH]c2ccccc12)NC(=O)[C@@H](CC=C)CC(=O)N(CCO)Cc1ccccc1 returned TRPM1 prom inh 8, Shn3 3UTR inh -6, HIF-2a inh 21, KKLEB cytotox -4, Peg3 prom inh 44 and CF NFkB block 38.
For C[C@@H]1CN([C@H](C)CO)S(=O)(=O)c2ccc(Br)cc2O[C@@H]1CN(C)C(=O)Nc1ccc(C(F)(F)F)cc1 the results were Shn3 3UTR inh 1, HIF-2a inh 7, KKLEB cytotox -17, Peg3 prom inh 20 and CF NFkB block 10.
[2H]C([2H])(CCOS(N)(=O)=O)c1ccccc1 was read as TRPM1 prom inh -6, Shn3 3UTR inh 4, HIF-2a inh 3, KKLEB cytotox 2, Peg3 prom inh 11 and CF NFkB block -3.
Screening CCN(CC)S(=O)(=O)c1cc(NC(=O)c2ccc(-n3cncn3)c([N+](=O)[O-])c2)ccc1C returned TRPM1 prom inh 22, Shn3 3UTR inh 31, HIF-2a inh 7, KKLEB cytotox -8, Peg3 prom inh 5 and CF NFkB block 10.
`N#Cc1cc(C(=O)c2cc(Br)ccc2O)cn(C2CCCCC2)c1=O` gave TRPM1 prom inh 2, Shn3 3UTR inh 19, HIF-2a inh 3, KKLEB cytotox -7, Peg3 prom inh 52* and CF NFkB block 33.
For CCCCN=C1NC(=O)C(CC(=O)NCCc2ccc(OC)cc2)S1 (stereo not drawn) the results were TRPM1 prom inh -12, Shn3 3UTR inh 17, HIF-2a inh 14, KKLEB cytotox 10, Peg3 prom inh 12 and CF NFkB block -17.
Cc1cc(C)c(C)c(OC(=O)c2sc(Cl)nc2C)c1 was read as TRPM1 prom inh -5, Shn3 3UTR inh 63, HIF-2a inh 8, KKLEB cytotox -39, Peg3 prom inh 90* and CF NFkB block 8.
Screening COc1cccc(C(=O)Nc2cccc(-c3nnc(-c4ccco4)o3)c2)c1 returned TRPM1 prom inh 12, Shn3 3UTR inh -6, HIF-2a inh -68, KKLEB cytotox -5, Peg3 prom inh 94* and CF NFkB block -37.
For Cc1ccccc1-n1ncc2c([N+](=O)[O-])cc([N+](=O)[O-])cc21 the results were TRPM1 prom inh 67*, Shn3 3UTR inh -4, HIF-2a inh -91, KKLEB cytotox -18, Peg3 prom inh -142 and CF NFkB block 6.
For CCOC(=O)C(Cc1nc(OCc2ccccc2)cc(OCc2ccccc2)n1)=NO the results were TRPM1 prom inh -8, Shn3 3UTR inh 17, HIF-2a inh 11, KKLEB cytotox -3, Peg3 prom inh 55* and CF NFkB block 40.
For C=CCn1c(SCC(=O)c2[nH]c(C)c(C(=O)OCC)c2C)nc2scc(-c3ccc(OC)cc3)c2c1=O the results were TRPM1 prom inh 82*, Shn3 3UTR inh 42, HIF-2a inh 19, KKLEB cytotox -37, Peg3 prom inh 54* and CF NFkB block 32.
Screening O=C1/C(=C/c2ccccc2)CN(C(=O)CCN2CCOCC2)C/C1=C\c1ccccc1 returned TRPM1 prom inh 101*, Shn3 3UTR inh 7, HIF-2a inh 85*, KKLEB cytotox 9, Peg3 prom inh 96* and CF NFkB block 90*.
For Nc1nsc2ccccc12 the results were TRPM1 prom inh 26, Shn3 3UTR inh -4, HIF-2a inh -8, KKLEB cytotox -2, Peg3 prom inh 51* and CF NFkB block -14.
Screening O=C(/C=C/c1ccccc1Br)c1ccc2c(c1)OCO2 returned TRPM1 prom inh -28, Shn3 3UTR inh 10, HIF-2a inh -231, KKLEB cytotox -4, Peg3 prom inh -106 and CF NFkB block -1.
`COc1ccccc1N(C)S(=O)(=O)c1ccc(C(=O)N(C)Cc2cccc(F)c2)cc1` gave Shn3 3UTR inh 7, HIF-2a inh 1, KKLEB cytotox 8, Peg3 prom inh 10 and CF NFkB block -3.
For N#Cc1nc(NCC(F)F)nc(Nc2cc(F)cc(F)c2)n1 the results were TRPM1 prom inh 75*, Shn3 3UTR inh 58, HIF-2a inh 8, KKLEB cytotox 20, Peg3 prom inh 107* and CF NFkB block 73*.
Screening COc1cc2c(c(OC)c1OC)-c1ccc(OC)c(=O)cc1C(NC(C)=O)CC2 (stereo not drawn) returned TRPM1 prom inh 66*, Shn3 3UTR inh -37, HIF-2a inh 25, KKLEB cytotox -26, Peg3 prom inh -14 and CF NFkB block 42.
For CCOC(CNc1ncnc2sc(-c3ccccc3)cc12)OCC the results were TRPM1 prom inh -31, Shn3 3UTR inh -18, HIF-2a inh -38, KKLEB cytotox -12, Peg3 prom inh -26 and CF NFkB block 4.
Screening CCN(C)C1CN(Cc2cn(CCCC(=O)OC)nn2)S(=O)(=O)C1 (stereo not drawn) returned HIF-2a inh 13.
`Cc1ccc(C(=O)CC(SCC(=O)O)c2ccc([N+](=O)[O-])cc2)cc1` (stereo not drawn) gave TRPM1 prom inh -9, Shn3 3UTR inh -27, HIF-2a inh -44, KKLEB cytotox -1, Peg3 prom inh -19 and CF NFkB block -10.
Screening COc1cc(C(=O)N2CCC(n3cnc4cc(F)ccc43)CC2)cc(OC)c1OC returned TRPM1 prom inh -4, Shn3 3UTR inh 8, HIF-2a inh 12, KKLEB cytotox 2, Peg3 prom inh -1 and CF NFkB block 0.
For Cc1ccc(Sc2ncccc2[N+](=O)[O-])cc1 the results were TRPM1 prom inh 1, Shn3 3UTR inh -7, HIF-2a inh -8, KKLEB cytotox -4, Peg3 prom inh -8 and CF NFkB block 3.

Source: PubChem BioAssay
